According to the supplement of paper PMC11628255, “Interference of metal ions on the bioluminescent signal of firefly, Renilla, and NanoLuc luciferases in high-throughput screening assays” (Frontiers in Chemistry, 2024):
± gives the standard deviation of the averaged measurements.

Tested on: firefly luciferase (FLuc)
Assay: residual bioluminescent signal relative to negative (DMSO) control; higher = less interference (more residual luciferase signal)
Method: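 Purified luciferase (FLuc 10 nM + 10 uM D-luciferin; NLuc 10 pM + 10 uM furimazine; RLuc 50 pM + 2 uM coelenterazine) in 384-well plates; metal salt pre-incubated with enzyme 10 min at RT, substrate added and luminescence read after 10 min. Signal normalised to plate DMSO negative control (% N_VALUE = x/mean neg *100); triplicate wells at 0.01, 1 and 5 mM salt.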

[1] = metal salt concentration 0.01 mM, HEPES conditions (100 mM HEPES, 5 mM MgSO4, 10 uM ATP, pH 7.5)
[2] = metal salt concentration 0.01 mM, screening conditions (0.5 mM Tris, 50 mM glycine, 0.5 mM EDTA, 5 mM MgSO4, 10 uM ATP, pH 7.6)
[3] = metal salt concentration 1 mM, HEPES conditions (100 mM HEPES, 5 mM MgSO4, 10 uM ATP, pH 7.5)
[4] = metal salt concentration 1 mM, screening conditions (0.5 mM Tris, 50 mM glycine, 0.5 mM EDTA, 5 mM MgSO4, 10 uM ATP, pH 7.6)
[5] = metal salt concentration 5 mM, HEPES conditions (100 mM HEPES, 5 mM MgSO4, 10 uM ATP, pH 7.5)
[6] = metal salt concentration 5 mM, screening conditions (0.5 mM Tris, 50 mM glycine, 0.5 mM EDTA, 5 mM MgSO4, 10 uM ATP, pH 7.6)

Compound | residual bioluminescent signal [1] [%] | residual bioluminescent signal [2] [%] | residual bioluminescent signal [3] [%] | residual bioluminescent signal [4] [%] | residual bioluminescent signal [5] [%] | residual bioluminescent signal [6] [%]
O=[N+]([O-])[O-].O=[N+]([O-])[O-].[Ni+2] [nickel(II) nitrate] | 64.7 ± 8.8 | 71.2 ± 7.5 | 2.31 ± 1.6 | 0.501 ± 0.33 | 0.814 ± 0.41 | 0.58 ± 0.091
O=[N+]([O-])[O-].O=[N+]([O-])[O-].O=[N+]([O-])[O-].[Al+3] [aluminium nitrate] | 78.9 ± 7.9 | 75.8 ± 6 | 0.679 ± 0.47 | 0.343 ± 0.17 | 0.543 ± 0.23 | 90.5 ± 5.5
O=[N+]([O-])[O-].O=[N+]([O-])[O-].[Cu+2] [copper(II) nitrate] | 2.58 ± 1 | 108 ± 11 | 0.407 | 0.712 ± 0.4 | 0.95 ± 0.62 | 0.553 ± 0.32
O=[N+]([O-])[O-].O=[N+]([O-])[O-].[Cd+2] [cadmium nitrate] | 2.44 ± 1.8 | 95.2 ± 4.7 | 1.09 ± 0.62 | 0.343 ± 0.12 | 1.09 ± 0.62 | 0.211 ± 0.17
O=[N+]([O-])[O-].O=[N+]([O-])[O-].[Zn+2] [zinc nitrate] | 3.8 ± 1.2 | 81.5 ± 7.4 | 1.49 ± 0.85 | 0.817 ± 0.28 | 1.09 ± 0.85 | 0.316 ± 0.079
O=[N+]([O-])[O-].[Ag+] [silver nitrate] | 1.36 ± 0.62 | 1.13 ± 0.6 | 1.36 ± 1.6 | 0.316 ± 0.079 | 1.49 ± 0.62 | 0.369 ± 0.17
O=[N+]([O-])[O-].[Na+] [sodium nitrate] | 90 ± 7.6 | 79.1 ± 6.3 | 72.4 ± 18 | 71.7 ± 2.9 | 60 ± 13 | 50 ± 4.3
